Data on three molecules can be found in PubChem BioAssay (EPA / NIEHS).

Read-out in experiment [1]: Interleukin-1 alpha (IL1a), IL1A (gene 3552)
Briefly: BSK_KF3CT_IL1a: BioMAP Diversity Plus: KF3CT Assay for Interleukin-1 alpha (IL1a) Biomarker Activity (AID 2283070). Conditions: primary human keratinocytes with fibroblasts; actives raise or lower the signal. The essentials:
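Primary skin co-culture (keratinocytes, foreskin fibroblasts), 24 h exposure; ELISA for IL-1a; bidirectional curve fit vs DMSO.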

Read-out in experiment [2]: TIMP metallopeptidase inhibitor 2 (TIMP2), TIMP2 (gene 7077)
In words: BSK_KF3CT_TIMP2: BioMAP Diversity Plus: KF3CT Assay for TIMP metallopeptidase inhibitor 2 (TIMP2) Biomarker Activity (AID 2283071). The settings on record: primary human keratinocytes with fibroblasts; actives raise or lower the signal. The method, boiled down:
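ELISA readout of TIMP-2 in keratinocyte plus foreskin fibroblast co-cultures (human skin primary cells), 24 h post-dose. Gain or loss of signal fitted relative to DMSO.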

Read-out in experiment [3]: Transforming growth factor beta 1 (TGFb1), TGFB1 (gene 7040)
In words: BSK_KF3CT_TGFb1: BioMAP Diversity Plus: KF3CT Assay for Transforming growth factor beta 1 (TGFb1) Biomarker Activity (AID 2283072). The settings on record: primary human keratinocytes with fibroblasts; actives raise or lower the signal. The essentials:
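Read-out: ELISA for TGF-b1 in keratinocyte/foreskin fibroblast human skin co-culture, 24 h after dosing; bidirectional curve fit vs DMSO baseline; gain or loss of signal scored.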

Read-out in experiment [4]: C-C motif chemokine 2 (Homo sapiens) (UniProt P13500)
In words: BSK_KF3CT_MCP1: BioMAP Diversity Plus: KF3CT Assay for Monocyte Chemoattractant Protein 1 (MCP1/CCL2) Biomarker Activity (AID 2283073). Conditions: primary human keratinocytes with fibroblasts; actives raise or lower the signal. The essentials:
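ELISA readout of MCP-1 after 24 h chemical dosing of a human skin primary co-culture of keratinocytes and foreskin fibroblasts. Activity was fitted in both directions against DMSO.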

Read-out in experiment [5]: Matrix Metallopeptidase 9 (MMP9), MMP9 (gene 4318)
In words: BSK_KF3CT_MMP9: BioMAP Diversity Plus: KF3CT Assay for Matrix Metallopeptidase 9 (MMP9) Biomarker Activity (AID 2283074).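 For AC50: MMP9 protein level quantified by ELISA in the co-culture.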 The settings on record: primary human keratinocytes with fibroblasts; actives raise or lower the signal. The method, boiled down:
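ELISA read-out of MMP-9 at 24 h post-dosing in a co-culture of human skin keratinocytes and foreskin fibroblasts. Gain or loss of signal was fitted in both directions against DMSO.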

Read-out in experiment [6]: urokinase plasminogen activator (uPA), PLAU (gene 5328)
Briefly: BSK_KF3CT_uPA: BioMAP Diversity Plus: KF3CT Assay for urokinase plasminogen activator (uPA) Biomarker Activity (AID 2283075). The settings on record: primary human keratinocytes with fibroblasts; actives raise or lower the signal. The method, boiled down: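 Skin co-culture (keratinocytes + foreskin fibroblasts), human primary; 24 h post-dose; uPA by ELISA; gain/loss fit vs DMSO baseline.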

Read-out in experiment [7]: CD40, CD40 (gene 958)
In words: BSK_LPS_CD40: BioMAP Diversity Plus: LPS Assay for CD40 Biomarker Activity (AID 2283076). Conditions: primary human HUVEC with PBMC; actives raise or lower the signal. The method, boiled down: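 Cells were dosed, incubated 24 h, then assayed for CD40 by ELISA. Gain or loss of signal was analysed relative to DMSO controls. The culture paired human umbilical vein endothelium with peripheral blood mononuclear cells.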

Read-out in experiment [8]: Interleukin-8 (IL8), CXCL8 (gene 3576)
Briefly: BSK_LPS_IL8: BioMAP Diversity Plus: LPS Assay for Interleukin-8 (IL8) Biomarker Activity (AID 2283078). Conditions: primary human HUVEC with PBMC; actives raise or lower the signal. The method, boiled down: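 Readout is IL-8 by ELISA, taken 24 h after compounds were added to LPS-stimulated endothelial/PBMC co-cultures. Both increases and decreases relative to DMSO control were scored through bidirectional fitting.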

Experiment [9] is described as follows: BSK_LPS_SRB: Viability Assessment in the BioMAP Diversity Plus: LPS Assay (AID 2283079).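 Note: total protein by sulforhodamine B absorbance as a cytotoxicity measure; measured one day after compound addition.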 The settings on record: primary human HUVEC with PBMC. The method, boiled down: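 Readout is SRB absorbance at 560 nm (0.1% stain, TCA-fixed parallel cultures) as a total-protein cytotoxicity measure. Cells: primary human umbilical vein endothelium plus peripheral blood mononuclear cells, 24 h after chemical exposure; DMSO served as baseline.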

Read-out in experiment [10]: Interleukin-1 alpha (IL1a), IL1A (gene 3552)
In words: BSK_LPS_IL1a: BioMAP Diversity Plus: LPS Assay for Interleukin-1 alpha (IL1a) Biomarker Activity (AID 2283080). Conditions: primary human HUVEC with PBMC; actives raise or lower the signal. The essentials:
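ELISA read-out of IL-1 alpha from a human primary vascular co-culture (endothelium plus PBMC) under LPS, sampled 24 hours post-dosing. Activity was fitted in both directions relative to DMSO controls.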

Read-out in experiment [11]: Monocyte Chemoattractant Protein-1 (MCP1), CCL2 (gene 6347)
Briefly: BSK_LPS_MCP1: BioMAP Diversity Plus: LPS Assay for Monocyte Chemoattractant Protein-1 (MCP1) Biomarker Activity (AID 2283081).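 For AC50: secreted MCP-1 protein quantified by ELISA in culture supernatant.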 Conditions: primary human HUVEC with PBMC; actives raise or lower the signal. The method, boiled down:
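Human endothelial–PBMC co-cultures were dosed with chemical, then LPS-driven MCP-1 levels were quantified by ELISA at 24 h. Activity in either direction was fitted versus DMSO negative control.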

A short description of experiment [12]: BSK_LPS_PGE2: BioMAP Diversity Plus: LPS Assay for Prostaglandin E2 (PGE2) Biomarker Activity (AID 2283082).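 For AC50: secreted prostaglandin E2 measured by ELISA in LPS-stimulated co-culture.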 The settings on record: primary human HUVEC with PBMC; actives raise or lower the signal. The essentials: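 ELISA read-out of PGE2 from human umbilical vein endothelial cells co-cultured with peripheral blood mononuclear cells under LPS, 24 h post-dose. Gain or loss of signal scored relative to DMSO baseline.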

Read-out in experiment [13]: Tissue Factor, F3 (gene 2152)
Briefly: BSK_LPS_TissueFactor: BioMAP Diversity Plus: LPS Assay for Tissue Factor Biomarker Activity (AID 2283084). The settings on record: primary human HUVEC with PBMC; actives raise or lower the signal. The essentials: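 ELISA signal for cell-surface Tissue Factor (CD142) was read 24 h after compound dosing of an LPS-stimulated human endothelial–PBMC primary co-culture. Gain or loss of signal was scored relative to DMSO.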

Read-out in experiment [14]: Tumor necrosis factor (Homo sapiens) (UniProt P01375)
Briefly: BSK_LPS_TNFa: BioMAP Diversity Plus: LPS Assay for Tumour Necrosis Factor alpha (TNFa) Biomarker Activity (AID 2283085). The settings on record: primary human HUVEC with PBMC; actives raise or lower the signal. The method, boiled down:
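HUVEC/PBMC co-culture, LPS-stimulated; 24 h post-dose; TNFa by ELISA; gain or loss of signal fitted bidirectionally vs DMSO baseline.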

Read-out in experiment [15]: Vascular cell adhesion molecule 1 (VCAM1), VCAM1 (gene 7412)
In words: BSK_LPS_VCAM1: BioMAP Diversity Plus: LPS Assay for Vascular cell adhesion molecule 1 (VCAM1) Biomarker Activity (AID 2283086). Conditions: primary human HUVEC with PBMC; actives raise or lower the signal. The method, boiled down:
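ELISA read-out of VCAM-1 at 24 h post-dosing in an LPS-driven HUVEC/PBMC primary human co-culture; gain or loss of signal fitted bidirectionally against DMSO baseline. Cytotoxicity tracked in parallel cultures by SRB total-protein staining.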

Read-out in a further experiment: CD38, CD38 (gene 952)
In words: BSK_SAg_CD38: BioMAP Diversity Plus: SAg Assay for CD38 Biomarker Activity (AID 2283087). Conditions: primary human HUVEC with PBMC; actives raise or lower the signal. The method, boiled down:
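Measures CD38 on a human endothelial/PBMC co-culture driven by SEB and TSST-1, 24 h after compound exposure, using ELISA with fluorescence detection; DMSO defines baseline for bidirectional curve fitting.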

Read-out in experiment [16]: CD40, CD40 (gene 958)
Briefly: BSK_SAg_CD40: BioMAP Diversity Plus: SAg Assay for CD40 Biomarker Activity (AID 2283088). The settings on record: primary human HUVEC with PBMC; actives raise or lower the signal. The essentials: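 Compounds were dosed onto a human primary endothelial–PBMC co-culture, and after 24 h CD40 was quantified by ELISA using a fluorescence signal. Activity in either direction was fitted relative to DMSO.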

Read-out in another experiment: CD69, CD69 (gene 969)
In words: BSK_SAg_CD69: BioMAP Diversity Plus: SAg Assay for CD69 Biomarker Activity (AID 2283089).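 For AC50: cell surface CD69 protein quantified by ELISA with fluorescence detection.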 Conditions: primary human HUVEC with PBMC; actives raise or lower the signal. The method, boiled down: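 Values derive from bidirectional fitting relative to DMSO vehicle. Cells: umbilical vein endothelium plus peripheral blood mononuclear cells, treated 24 h before fluorescent ELISA for CD69.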

Read-out in experiment [17]: E-selectin (Homo sapiens) (UniProt P16581)
Briefly: BSK_LPS_Eselectin: BioMAP Diversity Plus: LPS Assay for Eselectin Biomarker Activity (AID 2283077). The settings on record: primary human HUVEC with PBMC; actives raise or lower the signal. The essentials: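 Primary human vascular co-culture (endothelium plus PBMC) was dosed with chemical, then E-selectin quantified by ELISA at 24 h. Endpoint values derive from bidirectional curve fitting relative to DMSO.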

Read-out in experiment [18]: Macrophage colony-stimulating factor (MCSF), CSF1 (gene 1435)
In words: BSK_LPS_MCSF: BioMAP Diversity Plus: LPS Assay for Macrophage colony-stimulating factor (MCSF) Biomarker Activity (AID 2283083). Conditions: primary human HUVEC with PBMC; actives raise or lower the signal. The method, boiled down:
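ELISA readout of M-CSF after 24 h compound exposure in a human endothelial/PBMC co-culture. Activity, in either direction, is fitted relative to DMSO vehicle.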

Several values for one entry are separate records, joined by “and”; a condition that tells them apart may be missing. Identical values can stand only once. Where a structure was tested more than once in an assay, its records may differ in their call. Activity calls are given as the source filed them. Rule for the calls: active = hit-call score of the fitted dose curve at least 0.9, where 1 is the maximum; inactive = score below 0.9.

Chain of E-selectin (Homo sapiens) (P16581 whole entry, looked up): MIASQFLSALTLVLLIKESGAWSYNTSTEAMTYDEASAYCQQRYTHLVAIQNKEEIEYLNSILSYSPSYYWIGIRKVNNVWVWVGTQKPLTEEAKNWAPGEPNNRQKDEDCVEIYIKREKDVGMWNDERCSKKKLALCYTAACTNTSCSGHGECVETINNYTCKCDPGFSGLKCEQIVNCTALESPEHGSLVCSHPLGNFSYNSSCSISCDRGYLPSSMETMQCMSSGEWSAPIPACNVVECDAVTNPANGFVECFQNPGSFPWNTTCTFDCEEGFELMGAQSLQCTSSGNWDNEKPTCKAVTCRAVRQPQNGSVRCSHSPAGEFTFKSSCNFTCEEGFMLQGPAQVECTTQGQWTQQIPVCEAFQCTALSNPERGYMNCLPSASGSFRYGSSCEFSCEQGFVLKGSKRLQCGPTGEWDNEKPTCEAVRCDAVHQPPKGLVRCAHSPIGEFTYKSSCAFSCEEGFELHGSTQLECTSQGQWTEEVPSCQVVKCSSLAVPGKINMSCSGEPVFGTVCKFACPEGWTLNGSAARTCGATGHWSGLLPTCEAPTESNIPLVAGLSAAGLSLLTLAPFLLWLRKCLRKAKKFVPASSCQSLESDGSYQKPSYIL
Chain of Tumor necrosis factor (Homo sapiens) (P01375 whole entry, looked up): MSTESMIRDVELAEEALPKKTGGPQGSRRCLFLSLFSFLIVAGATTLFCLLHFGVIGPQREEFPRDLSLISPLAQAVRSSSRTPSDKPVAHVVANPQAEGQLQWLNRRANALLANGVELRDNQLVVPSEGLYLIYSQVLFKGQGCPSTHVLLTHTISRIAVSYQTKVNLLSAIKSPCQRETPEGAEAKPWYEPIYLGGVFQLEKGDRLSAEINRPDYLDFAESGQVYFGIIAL

For `Nc1ccc2ccccc2c1`, the result in experiment [1], in experiment [2], in experiment [3], in experiment [4], in experiment [5] and in experiment [6] was inactive. The outcome in the experiment with CD40, CD40 (gene 958) [7] is “inactive”; in experiment [8], “inactive”; in experiment [9], “inactive”; in [10] it was “inactive”; in experiment [11] it was “inactive”; in experiment [12], “inactive”. In addition, the outcome was “inactive” in experiment [13]; “inactive” in experiment [14]; “inactive” in experiment [15]; “inactive” with CD38, CD38 (gene 952); “inactive” with CD40, CD40 (gene 958) [16]; “inactive” with CD69, CD69 (gene 969).

As for `OCC(F)(F)OC(F)(F)C(F)(F)OC(F)(F)C(F)(F)OC(F)(F)CO`, the outcome in [1] was “inactive”; in [2], “inactive”; in [4], “inactive”; in [5], “inactive”; in experiment [6], “inactive”; with CD40, CD40 (gene 958) [7], “inactive”. Moreover, the outcome in [17], in experiment [8], in experiment [9], in experiment [10], in experiment [11] and in [12] was inactive. The outcome is “inactive” in [13]; “inactive” in experiment [15]; “inactive” with CD38, CD38 (gene 952); “inactive” with CD40, CD40 (gene 958) [16]; “inactive” with CD69, CD69 (gene 969). Further, the AC50 in the experiment with CD40, CD40 (gene 958) [7] was 7.62 µM (active); in [9], 30 µM (active); in the experiment with CD38, CD38 (gene 952) it was 24.3 µM (active); with CD40, CD40 (gene 958) [16], 30 µM (active); with CD69, CD69 (gene 969) it was 12.9 µM (active).

In the case of `OCC(F)(F)OC(F)(F)C(F)(F)OC(F)(F)C(F)(F)OC(F)(F)F`, the AC50 was 41.4 µM (active) and 44.4 µM (active) in experiment [1]; 51.7 µM (active) and 45 µM (active) in [2]; 49.3 µM (active) and 22.2 µM (active) in experiment [4]; 54.1 µM (active) and 51.6 µM (active) in [5]; 45.7 µM (active) and 45.1 µM (active) in experiment [6]; 41 µM (active) with CD40, CD40 (gene 958) [7]. For the same molecule, the AC50 was 47.4 µM (active) and 51.8 µM (active) in experiment [8]; 55.1 µM (active) in experiment [10]; 52.2 µM (active) in experiment [11]; 30 µM (active) and 46.8 µM (active) in experiment [12]; 49.8 µM (active) in experiment [13]; 42.8 µM (active) in experiment [15]. Also, the half-maximal activity concentration (AC50) with CD38, CD38 (gene 952) was 48.8 µM (active); in the experiment with CD40, CD40 (gene 958) [16], 41.6 µM (active); with CD69, CD69 (gene 969) it was 24.4 µM (active) and 45.7 µM (active). Besides, the outcome was “inactive” with CD40, CD40 (gene 958) [7]; “inactive” in [9]; “inactive” in [10]; “inactive” in experiment [11]; “inactive” in experiment [18]; “inactive” in [13]. The outcome was “inactive” in experiment [15]; “inactive” in the experiment with CD38, CD38 (gene 952); “inactive” with CD40, CD40 (gene 958) [16].
